The results in this text go back to PubChem BioAssay AID1626 (SRMLSC, 2009).

The structures appear in SMILES notation. Out of some 220,000 compounds screened, about 2,000 (0.91%) were called active. Roughly 2% stayed inconclusive and do not appear here. Cut-off read from the data, not from the text of the source: inconclusive = inhibition above about 80% without an active follow-up result; inactive = below that; test concentration not stated here. A selection follows. Entries with a potency or affinity are not part of this list.

For orientation: inhibition means the drop in the measured response relative to a control, in per cent.

This test is described as follows: M. tuberculosis H37Rv growth inhibitors, H37Rv strain (AID 1626).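 Note: bacteria incubated seven days before Alamar blue readout; 0% = bacteria only wells and 100% = bacteria with antibiotic wells.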 The settings on record: hits give high values, concentration not given here.
Take `COc1ccc(-c2csc(N3C(=O)C4C5c6ccccc6C(c6ccccc65)C4C3=O)n2)cc1` (configuration not stated): the inhibition is 49% (inactive). The result for `CCc1c(C#N)c(SCCC(=O)Nc2ccc(F)cc2)nc2c1C(=O)CC(C)(C)C2` reads 6.22% (inactive); that for `O=C(c1c(F)cccc1F)N1CCCC1`, -1.31% (inactive). Regarding `O=C(NC1CC1)c1cc2c(F)cccc2s1`, the inhibition is -6.42% (inactive). As for `COc1ccc(C(=O)OC(C(=O)c2ccc(C)cc2)c2ccccc2)cc1` (configuration not stated), the inhibition was 9.22% (inactive). As to `C/C(=N/NC(=O)c1cc(-c2ccc(Cl)s2)[nH]n1)c1ccco1`, the inhibition was 40.6% (inactive).

On to `CC1(C)CC(=O)C=C(c2cccc3c2oc2ccccc23)C1`, for which the inhibition was 8.8% (inactive). The result for `COC(=O)[C@@H]1C[C@H]1[C@@H](NS(=O)(=O)c1ccccc1)c1ccccc1` reads -5.22% (inactive); that for `C/C(=N\N=C(/N)SC1CC(=O)N(c2ccc(Cl)cc2)C1=O)c1cccs1` (configuration not stated), 64.5% (inactive); that for `C/C(=N\N=C(/N)SC1CC(=O)N(c2ccccc2)C1=O)c1cccs1` (configuration not stated), 3.4% (inactive).

With `O=C(O)/C=C/c1ccc2ccccc2n1`, the inhibition is -1.78% (inactive). Next, `CN(C(=O)COC(=O)/C=C/c1ccc2ccccc2n1)C1CCS(=O)(=O)C1` (configuration not stated): 14.9% (inactive). Next, `COC(=O)CNC(=O)COC(=O)/C=C/c1ccc2ccccc2n1`: 61.8% (inactive); `CC(O)/C=C/c1ccc2ccccc2n1` (configuration not stated): 10.2% (inactive); `COc1cc(NC(=O)C2CC(=O)NC3=C2C(=O)CCC3)cc(OC)c1` (configuration not stated): -7.6% (inactive). The result for `CC(=O)O[C@]1(c2ccccc2)CCN(C)[C@H]2CCCC[C@@H]21` reads -5.42% (inactive); that for `Cc1ccc(Cn2nnc3c(=O)n(CC(=O)c4ccccc4)cnc32)cc1`, 4.84% (inactive); that for `CC(=O)N1C(=O)N(C)C2C1N(C)C(=O)N2C(C)=O` (configuration not stated), -8.79% (inactive). As to `C=CCOC(=O)C1=C(C)NC(=S)C(C#N)(CC=C)C1c1ccccc1Cl` (configuration not stated), the inhibition was -0.05% (inactive). The result for `Cc1ccc(S(=O)(=O)/N=C(\N)Nc2nc(C)c3ccccc3n2)cc1` reads 9.4% (inactive); that for `Cc1ccc2c(C)nc(N/C(N)=N/S(=O)(=O)c3ccc([N+](=O)[O-])cc3)nc2c1`, 13% (inactive); that for `CCCOc1ccc(N2C(=O)CC(SC(=N)N3N=C(c4ccccc4)CC3c3ccccc3)C2=O)cc1` (configuration not stated), 75.6% (inactive).

On to `CCN(CC)S(=O)(=O)c1ccc(NC(=O)C(C)N(c2ccccc2)S(C)(=O)=O)cc1` (configuration not stated), for which the inhibition is -1.18% (inactive). Next, `Cc1cccc(-c2nsc(SCC(=O)Nc3cc(C)on3)n2)c1`: 70.6% (inactive); `CCc1ccc2nc(-c3cccc(C)c3)nc(SCC(=O)NCC3CCCO3)c2c1` (configuration not stated): -13% (inactive); `COc1ccc(-c2nnc3ccc(SCC(=O)NCC4CCCO4)nn23)cc1` (configuration not stated): -3.46% (inactive). Next, `COc1ccc(-c2nnc(SCC(=O)NCC3CCCO3)n2C)cc1` (configuration not stated): -4.37% (inactive); `Cc1cc(NS(=O)(=O)c2ccccc2)n(-c2ccccc2)n1`: -2.44% (inactive).

Regarding `CCC(=O)N1CCc2cc(S(=O)(=O)NCCC(=O)N3CCN(c4ccccn4)CC3)ccc21`, the inhibition is -5.78% (inactive). Next, `COc1cc(/C=N/NC(=O)COc2ccccc2[N+](=O)[O-])ccc1OC(=O)c1ccco1`: 4.21% (inactive); `Cn1ccnc1SCC(=O)Nc1ccc(Oc2ccccc2)cc1`: 3.6% (inactive). The result for `CCCN1CCN(CCCNC(=O)C2CCN(c3nnc(-n4cccc4)s3)CC2)CC1` reads -6.41% (inactive); that for `O=C(CSc1nc(-c2ccccc2Cl)ns1)NCc1ccco1`, 24.3% (inactive). For the molecule `NC(=O)CSc1nc(-c2ccccc2Cl)ns1`, the inhibition was -12.5% (inactive). In the case of `COc1ccc(-n2c(C)cc(SC)c(C(C)=O)c2=S)cc1`, the inhibition was 1.47% (inactive). Next, `CC(Sc1nncn1C)C(=O)Nc1ccc(Cl)cn1` (configuration not stated): 4.99% (inactive). The result for `CC(Sc1nnnn1-c1ccccc1)C(=O)Nc1ccc(Cl)cn1` (configuration not stated) reads -7.65% (inactive). On to `Cc1nn(-c2ccc([N+](=O)[O-])cc2)c2c1C(c1cccc(Br)c1)N1C(=N2)C(=O)Nc2ccccc21` (configuration not stated), for which the inhibition was 73% (inactive).

Take `Cc1nn(-c2ccccc2)c2c1C(c1ccc([N+](=O)[O-])cc1)C(C#N)=C(N)O2` (configuration not stated): the inhibition is -9.83% (inactive). Next, `COc1cccc(C2c3c(C)nn(-c4ccc([N+](=O)[O-])cc4)c3N=C3C(=O)Nc4ccccc4N32)c1` (configuration not stated): 72.8% (inactive); `Cc1nn(-c2ccccc2)c2c1C(c1ccc(Cl)cc1)N(c1ccccc1)C(=O)N2` (configuration not stated): 63.4% (inactive); `Cc1c(NC(=O)C(C)OC(=O)COc2cccc3c2OC(C)(C)C3)c(=O)n(-c2ccccc2)n1C` (configuration not stated): 0.88% (inactive).

As for `COCCNC(=O)COC(=O)c1ccc(OCC(=O)Nc2ccccc2OC)c(OC)c1`, the inhibition was 2.52% (inactive).

As for `CCC1(C)CC(C(N)=S)CCO1` (configuration not stated), the inhibition was 7.13% (inactive).

Regarding `CCOC(=O)c1ccc(CSc2nnc(C)n2N)o1`, the inhibition is 1.16% (inactive). Next, `NC(=O)C[C@H]1NC(=O)[C@H](CCC(=O)O)NC(=O)c2cc([N+](=O)[O-])cc(I)c2NCCC[C@@H](C(N)=O)NC1=O`: 3.24% (inactive); `COc1ccc(Nc2ccnc3ccccc23)cc1`: 9.05% (inactive). The result for `Oc1ccc(Nc2ccnc3cc(Cl)ccc23)cc1` reads -0.59% (inactive); that for `c1ccc2cc3c(NCCN4CCOCC4)ccnc3cc2c1`, 3.77% (inactive).

As for `c1ccc(CCNc2ncnc3ccccc23)cc1`, the inhibition is -6.97% (inactive).

Take `Cc1c(C(=O)NCc2ccccc2Cl)oc2c1C(=O)CCC2`: the inhibition is -3.25% (inactive).

Consider `CCCCn1nc2cc(C(=O)NCc3cc(C(F)(F)F)cc(C(F)(F)F)c3)ccc2c1OC`, for which the inhibition is -4.51% (inactive). As to `O=C(NC1CCCCC1)c1ccc(Cn2cc(Cl)cn2)cc1`, the inhibition was 0.85% (inactive). The result for `CC(=O)Nc1ccc(NC(=O)c2ccc(Cl)nc2)cc1` reads 3.97% (inactive); that for `CCCSc1ccc(C(=O)Nc2ccc(F)cc2F)cn1`, 72.4% (inactive); that for `N=C1/C(=C/c2cccn2-c2ccc([N+](=O)[O-])cc2)C(=O)N=C2SC=CN12`, -5.89% (inactive). Consider `N=C1/C(=C/c2cccn2-c2cccc([N+](=O)[O-])c2)C(=O)N=C2SC=CN12`, for which the inhibition was -11.3% (inactive). Next, `Cc1ccc2cc(CN(CC3CCCO3)C(=O)C(C)C)c(=O)[nH]c2c1` (configuration not stated): -3.77% (inactive); `CCCCCCCCCCCCCCCC[n+]1cccc(C(=O)N(CC)CC)c1`: 5.29% (inactive). The result for `C=C(C)Cn1c(=O)c(NC(=O)c2ccccc2)c2n(c1=S)CCC2` reads -3.38% (inactive); that for `O=C(NCCCN1CCOCC1)c1cccnc1SCc1ccccc1Cl`, -2.04% (inactive). Next, `CCN(CC)CCN(Cc1cc2ccc(C)c(C)c2[nH]c1=O)C(=S)NCc1ccco1`: -6.4% (inactive); `O=[N+]([O-])c1ccc(COc2ccc(-c3[nH]ncc3-c3ccccc3)c(O)c2)cc1`: 11.9% (inactive); `COc1ccc(-c2cn[nH]c2-c2ccc(OCc3ccc([N+](=O)[O-])cc3)cc2O)cc1`: 9.69% (inactive). For the molecule `Cc1ccc(SCc2ccc(C(=O)N3CCCCC3)cc2)cc1`, the inhibition is 4.74% (inactive). Next, `COC(=O)CCCCC1SCC(NC(=O)c2ccccc2)C1OC(C)=O` (configuration not stated): -1.97% (inactive); `COC(=O)/C(=C\Nc1ccc(OC)cc1)NC(=O)c1ccc(Cl)cc1Cl`: 46.4% (inactive). The result for `NS(=O)(=O)c1ccc(NC(=O)/C=C/c2cccs2)cc1` reads -2.49% (inactive).

Turning to `O=C(/C=C/c1cccs1)Nc1ccncc1`, the inhibition was -3.31% (inactive). Take `CCN(CC)CCOC(=O)c1ccc(NC(=O)/C=C/c2cccs2)cc1`: the inhibition was -0.83% (inactive).

As for `CCCOC(=O)c1ccc(NS(=O)(=O)c2cccs2)cc1`, the inhibition is 8.32% (inactive). Next, `CC(=O)Nc1ccc(N(C(=O)c2ccco2)C(C(=O)NC2CCCC2)c2cccs2)cc1` (configuration not stated): -12.6% (inactive). The result for `O=C(O)c1cc([N+](=O)[O-])ccc1Nc1ccccc1` reads 0.55% (inactive); that for `CCOC(=O)C1=C(C)N(Cc2ccccc2)C(=O)NC1c1ccccc1OS(=O)(=O)c1ccccc1[N+](=O)[O-]` (configuration not stated), 1.38% (inactive).

On to `CCNC(=O)CN(C1CCCCC1)S(C)(=O)=O`, for which the inhibition is -1.63% (inactive).

For `Cc1cc(N2CCN(C(=O)c3ccco3)CC2)n2ncnc2n1`, the inhibition was 0.62% (inactive). Consider `O=C(Nc1ccc(Cl)c(Cl)c1)Oc1ccc(NC(=O)c2ccco2)cc1`, for which the inhibition is 61.8% (inactive). Regarding `CCc1ccc(C(C)NC(=O)Cc2ccc(F)cc2)cc1` (configuration not stated), the inhibition is 9.96% (inactive). Next, `CCOC(=O)Cn1c(-c2ccccc2)nc2ccccc2c1=O`: 45.8% (inactive).

Consider `COCCCn1c(-c2ccccc2)nc2ccccc2c1=O`, for which the inhibition is 5.89% (inactive). The result for `CCCNS(=O)(=O)c1ccc(OCC(=O)Nc2ccc3c(c2)OCO3)cc1` reads -3.44% (inactive); that for `CCCN(CC1CC1)C(=S)Nc1ccc(C(C)=O)cc1`, -2.45% (inactive). Next, `COc1cc(-c2nn3c(C4CCCCC4)nnc3s2)cc(OC)c1OC`: 28.5% (inactive). With `COc1ccc(-c2nn3c(C4CCCCC4)nnc3s2)cc1OC`, the inhibition was 4.71% (inactive). Next, `Cc1nnc(Sc2cc(C(=O)NCCCOC(C)C)c3ccccc3n2)s1`: 4.65% (inactive); `CCN1C(=O)C2(C(C#N)=C(N)Oc3n[nH]c(COC)c32)c2ccccc21` (configuration not stated): -1.31% (inactive).

Consider `Cc1ccc(CNCc2ccccc2Cl)cc1`, for which the inhibition was 6.89% (inactive). Next, `Cc1cccc2cc(CNCc3ccccc3)c(Cl)nc12`: -2.86% (inactive); `Cc1cc(C)c(NC(=O)CSc2nc3ccc(NC(=O)CSc4nnnn4Cc4ccccc4)cc3s2)c(C)c1`: 8.59% (inactive); `O=C(CCN1CCN(Cc2ccccc2)CC1)Nc1cccc(Cl)c1`: -5.85% (inactive). Consider `Cc1cc(C)c2c(CN3CCN(Cc4ccc5c(c4)OCO5)CC3)cc(=O)oc2c1`, for which the inhibition is 23.5% (inactive). For `Cc1ccc2c(CN3CCN(Cc4ccc5c(c4)OCO5)CC3)cc(=O)oc2c1C`, the inhibition was -3.12% (inactive).
